From PubChem BioAssay
KB-V1 cytotox – KB-V1 MDR subline cytotoxicity | KB-V1 MDR cells viability, CellTiter-Glo, 72 h | hit rate 3.4% among 400,000 | Potency, µM (top dose mostly 46.1 µM), usual class: cytotoxic; note: nearly all actives have a fitted effect of over 60% in size
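Cytotoxicity toward P-gp-expressing KB-V1 cells was determined as loss of CellTiter-Glo luminescence after 72 h at 37 degrees C. Compounds were tested in quantitative HTS format across a concentration range, with curves fitted to normalized data.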
HT1080-NT tox – kills 2HG-producing HT-1080-NT fibrosarcoma cells | hit rate 1.6% among 360,000 | Potency, µM (series often up to 46.1 µM), most hits filed as cytotoxic | HT-1080-NT fibrosarcoma viability, CellTiter-Glo ATP luminescence, 48 h | AID 686970;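 note: NT is the 2HG producing partner of a matched IDH1 knockdown line; nearly all actives have a fitted effect of over 55% in size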
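750 cells/well, RPMI + 5% FBS; 2 h settle, compound pin-transfer, 48 h at 37 degrees C. CellTiter-Glo 10 min RT, luminescence. Normalized to DMSO and media-only wells.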
HT1080 IDH1KD tx – toxicity to HT-1080 IDH1 knockdown cells (counter line). HT-1080 IDH1 knockdown viability, ATP luminescence, 48 h. Potency, µM (doses to about 46.1 µM), most hits filed as cytotoxic. hit rate 2% among 360,000. AID 686971
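Using the IDH1-knockdown HT-1080 line run in the same batch and compound series as the NT line, viability after 48 h at 37 °C was determined by CellTiter-Glo luminescence and expressed as % activity.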
KB-3-1 tox – kills parental KB-3-1 adenocarcinoma cells; KB-3-1 viability, CellTiter-Glo ATP luminescence, 72 h; Potency, µM (series often up to 46.1 µM), most hits filed as cytotoxic; hit rate 1.4% among 400,000; AID 1347075; note: nearly all actives have a fitted effect of over 60% in size
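Cytotoxicity measured as CellTiter-Glo luminescence after 72 h at 37 C. Compound titrations were pinned onto drug-naive KB-3-1 parental adenocarcinoma cells grown in DMEM with 10% FBS, and normalized data fitted to concentration-response curves.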
TDP1 cell CPT – growth inhibition of DT40 Tdp1-/-;hTDP1 cells with camptothecin (screen for TDP1 inhibitors); chicken DT40 Tdp1-/-;hTDP1 cells + 20 nM CPT, ATP luminescence, 48 h; Potency, µM (top dose mostly 46.2 µM), most hits filed as inhibitors; hit rate 12% among 420,000; AID 686979; note: nearly all actives have a fitted effect of over 55% in size
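Cell growth measured by CellTiter-Glo luminescence after a minimum 48 h, 37 C compound exposure with 20 nM CPT in Tdp1-knockout DT40 cells stably expressing hTDP1, seeded 400/well; qHTS titration format.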
TDP1 cell noCPT – qHTS for Inhibitors of human tyrosyl-DNA phosphodiesterase 1 (TDP1): qHTS in cells in absence of CPT. hit rate 15% among 420,000. AID 686978, 2013. Potency, µM (titrated, usually from 46.2 µM), most hits filed as inhibitors. DT40 Tdp1-/- hTDP1 cells, no CPT, ATP luminescence, 48 h; note: nearly all actives have a fitted effect of over 55% in size
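Readout: luminescence from CellTiter-Glo after 30 min in the dark at RT. Cells: DT40 Tdp1-/- with stable hTDP1, 400/well. Exposure: compounds alone, ≥48 hr, 37 °C.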
A number is an active result; i = inactive; ? = inconclusive; nt = not tested or not shown. Compounds with a hit are over-represented: about 19% of the library has one in this group of screens. Calls come from the whole dose curve; as a rule, active = well fitted curve in the direction sought with a large enough effect; inconclusive = small, poorly fitted or top-dose-only effect, or another doubt; inactive = no such curve, though single readings can be large; an effect the other way counts as inactive or inconclusive.

SMILES	KB-V1 cytotox	HT1080-NT tox	HT1080 IDH1KD tx	KB-3-1 tox	TDP1 cell CPT	TDP1 cell noCPT
CC(=O)c1sc(NC(=O)c2cc3c(C)nn(-c4ccccc4)c3s2)nc1C	i	i	i	i	i	i
CC1(C(=O)N2CCCCC2)CCN1C(=O)C1(c2ccccc2)CC1 (configuration not stated)	i	?	i	i	i	i
COC(=O)NCC(c1cccnc1)N1CCN(c2ccc(F)cc2)CC1 (configuration not stated)	i	nt	nt	i	i	i
Cn1nc(C(=O)OCC(=O)Nc2ccc(SC(F)F)cc2)c2ccccc2c1=O	nt	i	i	nt	i	i
COc1ccc(S(=O)(=O)N(CC(=O)Nc2cccc(C(F)(F)F)c2)c2ccc(C)cc2)cc1	i	nt	nt	?	?	23.1µM
COc1ccc(COc2cc(-c3cccc(OC)c3)nc3ccc(NC(=O)C(C)C)cc23)cc1	?	?	2.9µM	2.6µM	4.6µM	4.6µM
CSc1ccccc1OCc1cc(C(=O)NCC(C)Oc2cccnc2)no1 (configuration not stated)	?	i	i	i	?	16µM
COc1ccccc1-n1cc(C(=O)N2CCCC(CO)(Cc3ccccc3C)C2)cn1 (configuration not stated)	?	i	i	i	?	?
N#Cc1sc(NCc2ccccn2)nc1Cl	i	i	i	i	i	i
CC1(C)Cc2cccc(OCC(=O)N3CCN(c4ccccc4F)CC3)c2O1	i	i	i	i	?	?
CCCC(=O)N(c1ccc2oc3c(c2c1)CCCC3)S(=O)(=O)c1ccc(CC)cc1	?	nt	nt	i	nt	nt
Cc1occc1C(=O)N(C)CC1CCCN(CCc2ccc(Cl)cc2)C1 (configuration not stated)	i	i	i	i	?	21µM
O=C(CNC1CCN(Cc2ccccc2)CC1)Nc1ccc(S(=O)(=O)N2CCCCC2)cc1	?	?	i	i	?	?
COC(=O)c1cccc(Cn2c(Cl)c(/C=N/NC(=O)c3ccco3)sc2=O)c1	i	i	i	i	?	9.2µM
COC(CNC(=O)c1cccnc1)OC	i	i	i	i	i	i
CCC(C)C(NC(=O)C1CCC(C)CC1)C(=O)Nc1cc(OC)ccc1OC (configuration not stated)	2.6µM	i	?	i	?	18µM
CCC(C)[C@H]1CNCCN1CC1(c2ccccc2)CC1 (some centres not stated)	i	i	i	i	20.6µM	18.4µM
COc1cc(C(=O)N/N=C(\C)c2ccc(NC(=O)Cc3ccccc3)cc2)ccc1O	i	i	i	i	i	i
COC(=O)c1c(C)oc2ccc(N(C(=O)c3ccncc3)S(=O)(=O)c3ccc(C)cc3)cc12	1.6µM	2.6µM	2.6µM	5.2µM	3.7µM	2.1µM
Cc1ccc(NC(=O)C(C)N2C(=O)c3ccccc3C2=O)c(C)c1 (configuration not stated)	i	i	i	i	i	i
CC(NC(=O)c1ccc2c(c1)OCO2)C1CCCO1 (configuration not stated)	i	i	i	i	i	?
CCOC(=O)N1CCc2c(sc(NCc3sccc3C)c2C(=O)Nc2ccccc2OCC)C1	i	nt	nt	i	?	23.1µM
Cc1ccc(SCc2nc(-c3ccc(C(=O)Nc4cc(C)ccc4C)cc3)oc2C)cc1	nt	nt	nt	nt	8.2µM	8.2µM
Cn1nc(C(=O)NNC(=O)CCc2ccccc2Cl)c2ccccc2c1=O	i	i	i	i	i	i
Cc1ccc(S(=O)(=O)Nc2cccc3ncccc23)cc1	?	i	i	i	?	i
COc1cc(NC(=O)c2cc(-c3ccccc3)on2)cc(OC)c1OC	?	i	i	?	?	13µM
CC(=O)Nc1nc(-c2ccc3c(c2)CCN3S(C)(=O)=O)cs1	i	i	i	i	i	?
C=CCn1c(SCC(=O)NC2CC2)nnc1C1CC1	i	i	i	i	i	i
CCOc1ccc2nc(N3CCCC3C(=O)N3CCC(c4nc5ccccc5o4)CC3)nc(C)c2c1 (configuration not stated)	nt	nt	nt	nt	i	i
